KCNH2 3.1 block: blocks the human KCNH2 3.1 channel isoform | U2OS KCNH2 3.1, thallium flux FluxOr; active compounds read low | activity change, % (tested at about 1.8 µM) | 0.95% of 340,000 active | AID 720553;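 active = maximum activity change below -70%; inconclusive = maximum activity change from -70% to -50%; inactive = maximum activity change above -50%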;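 also: thallium influx rate constant from kinetic fluorescence after stimulation buffer; % is scaled to controls: 0 for no effect and ±100 for the full control effect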
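We transduce U2OS cells with the mutant 3.1 virus, culture them overnight, load FluxOr with Red40 quencher for 45 min, then add stimulation buffer and read kinetically for 2 min to derive a normalized rate constant.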
GLS inh: glutaminase GLS (human) inhibition | O94925 | GLS enzymatic activity, qHTS titration | Potency, µM (series often up to 45.5 µM), for inactives: at the top dose activity change, negative = inhibition, usual class: inhibitors | 0.21% of 410,000 active | AID 624170; also: potency is read from the fitted curve at half-maximal effect; % is scaled to controls: 0 for no effect and ±100 for the full control effect
Target sequence (O94925 whole entry, looked up): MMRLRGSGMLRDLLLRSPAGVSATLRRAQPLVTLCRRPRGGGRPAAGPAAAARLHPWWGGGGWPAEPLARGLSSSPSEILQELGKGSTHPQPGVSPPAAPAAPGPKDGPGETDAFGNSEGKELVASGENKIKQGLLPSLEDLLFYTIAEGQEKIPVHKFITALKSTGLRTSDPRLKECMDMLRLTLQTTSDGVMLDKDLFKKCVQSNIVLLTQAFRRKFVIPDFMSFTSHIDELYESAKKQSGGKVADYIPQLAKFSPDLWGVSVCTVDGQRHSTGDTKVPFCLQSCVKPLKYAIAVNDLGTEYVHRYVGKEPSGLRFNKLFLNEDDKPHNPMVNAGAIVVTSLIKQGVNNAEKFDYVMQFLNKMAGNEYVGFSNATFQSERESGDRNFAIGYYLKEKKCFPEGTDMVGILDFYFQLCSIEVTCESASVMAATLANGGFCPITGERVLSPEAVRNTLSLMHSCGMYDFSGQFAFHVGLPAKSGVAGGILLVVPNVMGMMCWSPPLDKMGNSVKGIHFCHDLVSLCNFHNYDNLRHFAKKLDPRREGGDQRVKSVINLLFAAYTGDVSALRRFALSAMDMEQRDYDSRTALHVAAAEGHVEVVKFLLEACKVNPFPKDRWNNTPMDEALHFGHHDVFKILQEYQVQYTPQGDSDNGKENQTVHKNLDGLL
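Read-out is an Amplex red fluorescence increase coupled through glutamate oxidase and HRP, measured before and after 30 min room-temperature incubation. hKGA is in 45 mM KH2PO4 (pH 8.2) with 0.02% Tween-20; glutamine added as 1mM solution.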
GLP-1R agonist: GLP-1 receptor (human) agonism | P43220 | HEK293 GLP-1R CRE-luciferase, luminescence, 4-6 h; cells express a hypersensitive GLP-1R form | Potency, µM (top dose mostly 45.6 µM), without a hit: at the highest dose activation, actives largely listed as activators | 0.007% of 380,000 active | AID 624172; also: potency is read from the fitted curve at half-maximal effect; % of control where 0% means no effect
HEK293 tox: cytotoxic in the GLP-1 receptor inverse agonist counter-screen; HEK293 cAMP-luciferase reporter cells, luminescence, 24 h; Potency, µM (titrated, usually from 38.3 µM), for the others: top-dose activity change, negative = inhibition, usual class: inhibitors; 0.13% of 410,000 active; AID 624418;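 also: loss of luciferase light is scored as toxicity; potency is read from the fitted curve at half-maximal effect; % is scaled to controls: 0 for no effect and ±100 for the full control effect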
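Seeding density was 200 cells/uL; after overnight-length (12 h) culture, 23 nL compounds went on for 24 h at 37 °C. Readout used a luciferase detection reagent, luminescence taken after 12 min at room temperature.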
KCNH2 WT inh: blocks the wildtype human KCNH2 potassium channel. Q12809. U2OS, BacMam KCNH2, thallium flux FluxOr; active compounds read low. activity change, % at 1.84 µM. 0.37% of 340,000 active;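 active = maximum activity change below -70%; inconclusive = maximum activity change between -70% and -50%; inactive = maximum activity change above -50%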; also: % is scaled to controls: 0 for no effect and ±100 for the full control effect
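U2OS cells transduced with wild-type KCNH2 virus are loaded with FluxOr dye for 45 min, and thallium flux is measured in kinetic reads before and after stimulation buffer. Rate constants are normalized to DMSO controls.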
GLP-1R inv ag: inverse agonists of human GLP-1 receptor | P43220 | HEK293 GLP-1R CRE-luciferase, luminescence, 24 h; GLP-1R form is constitutively active | Potency, µM (doses to about 38.3 µM), for the others: top-dose activity change, negative = inhibition, usual class: inhibitors | 1.6% of 410,000 active | AID 624417; also: potency is read from the fitted curve at half-maximal effect; % is scaled to controls: 0 for no effect and ±100 for the full control effect; nearly all actives have a fitted effect of over 55% in size
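Readout was luciferase luminescence, measured 12 min after detection reagent at room temperature. Beforehand, GLP-1R reporter HEK293 cells had sat 12 h, then received compounds for 24 hr at 37 deg C.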
* marks the source's active call; other numbers are inactive results; i = inactive; ? = inconclusive; . = no result given; [ ] = another dose, or the depositor's remark. Most compounds without a hit are left out; they make up all but 2.8% or so of the library. Unless noted, calls follow the shape of the dose curve; as a rule, active = well fitted curve in the direction sought with a large enough effect; inconclusive = small, poorly fitted or top-dose-only effect, or another doubt; inactive = no such curve, though single readings can be large; an effect the other way counts as inactive or inconclusive.

SMILES | KCNH2 3.1 block | GLS inh | GLP-1R agonist | HEK293 tox | KCNH2 WT inh | GLP-1R inv ag
CCCCCC(=O)Nc1cc(S(=O)(=O)N2CCCCC2)ccc1N1CCCCC1 | -5.4 | 3.8% | 22.6% | -6.8% | -1.2 | ?
Cc1ccc(S(=O)(=O)N2c3ccccc3OCC2c2ccccc2)cc1 (configuration not stated) | -15.7 | -20.4% | -7.0% | 1.2% | -3.1 | ?
CN1CCC(=C(c2ccccc2)c2ccc(Br)cc2)CC1 | -96.8* | 0.0% | -4.0% | ? | -37.1 | ?
CN1CCN(c2nc(-c3ccc(Br)cc3)nnc2-c2ccccc2)CC1 | -17.7 | -4.0% | 24.9% | -2.2% | 21.7 | 8.91µM*
COc1ccc(-n2c(=O)c3ccc(C(=O)NCc4ccc(C)cc4)cc3n(Cc3ccc(F)cc3Cl)c2=O)cc1 | . | 0.1% | 3.7% | -0.8% | . | 10.3%
Cc1ccc2oc(C(=O)Nc3sc4c(c3C(=O)NCc3ccccc3)CCCC4)cc(=O)c2c1 | . | -0.7% | . | 35.0% | . | 1.6%
CC1=NN(c2ccccc2)C(=O)/C1=C\C=C1\N(C)c2ccccc2C1(C)C | -4.1 | 8.3% | -1.3% | -11.1% | -8.7 | 11.2µM*
Cc1cc(=O)n(Cc2ccc(F)cc2Cl)c2c1c(C)nn2C | . | 3.6% | . | -12.3% | . | 26.2%
Cc1ccc(C(=O)Nc2ccc(Cl)cn2)cc1 | -11.7 | 0.8% | -6.8% | -21.3% | -15.8 | ?
CC(Sc1nc2c([nH]c3ccccc32)c(=O)n1-c1ccccc1)c1ccccc1 (configuration not stated) | . | 7.0% | . | 0.6% | . | -18.0%
Cc1cccc(Nc2ncccc2C(=O)NCc2cccs2)c1C | -73.0* | 0.1% | 8.6% | -1.8% | -0.6 | ?
CN(C(=O)CSc1nc2ccc(NC(=O)c3cccc(F)c3)cc2s1)c1ccccc1 | . | 7.8% | . | ? | . | 5.62µM*
Cc1cccc(OCC(=O)Nc2cccc(C(=O)OCc3cc(=O)n4nc(C(C)C)sc4n3)c2)c1 | . | -8.1% | . | 6.8% | . | 8.3%
O=C(NNc1ccccc1Br)C(O)(c1cccc(C(F)(F)F)c1)c1cccc(C(F)(F)F)c1 | ? | 27.5% | -31.7% | ? | 3.5 | 3.16µM*
Cc1cccc(C)c1NC(=S)N(Cc1cccs1)C1CCCC1 | ? | 7.9% | -17.3% | -5.3%[0.307 µM] | -3.8 | 2.5%[0.307 µM]
CCOC(=O)C1(CCc2ccccc2)CCN(Cc2ccccn2)CC1 | -74.0* | 5.5% | 12.7% | ? | -26.2 | ?
Nc1ccccc1-c1nnc(-c2ccccc2N)n1N | -113.6* | 14.1% | 3.4% | -14.1% | 3.3 | -3.5%
CC(C(=O)NCCC1=CCCCC1)c1ccc([N+](=O)[O-])cc1 (configuration not stated) | 12.0 | -4.6% | 16.1% | 3.6% | i | 10µM*
CC1(C)Cc2cccc(OCC(=O)N3CCN(c4cccc(C(F)(F)F)c4)CC3)c2O1 | -4.2 | 2.9% | 0.3% | -6.4% | -24.6 | 10µM*
CC1CCN(c2ccc([N+](=O)[O-])cc2C(=O)O)CC1 | -177.8* | -2.6% | 0.0% | ? | -132.6* | 5.4%
CCCc1cnc(NCCNCC(O)COc2ccc(Cl)c(Cl)c2)nc1 (configuration not stated) | -97.9* | -18.8% | 2.9% | ? | 22.3 | 5.01µM*
Clc1cccc(N2CCN(c3nc4ccccc4n4nnnc34)CC2)c1 | . | 4.2% | . | 7.0% | . | 19.8%
O=C(CN(C(=O)c1ccc(Cl)cc1)C1CCCCC1)Nc1ccc(Cl)c([N+](=O)[O-])c1 | 7.7 | 0.1% | 0.2% | 4.8% | -2.3 | ?
CCCc1ncc(C(O)c2cccc(OC)c2OC)n1C (configuration not stated) | 5.4 | 1.1% | -0.8% | 0.2% | -22.4 | 4.7%
C[C@H](CO)N1C[C@H](C)[C@@H](CN(C)Cc2ccc(Cl)c(Cl)c2)Oc2c(NC(=O)Cc3ccccc3)cccc2C1=O | -78.5* | -0.1% | -0.1% | ? | -14.6 | ?
SMILES | KCNH2 3.1 block | GLS inh | GLP-1R agonist | HEK293 tox | KCNH2 WT inh | GLP-1R inv ag
CC(=O)N1c2ccc(S(=O)(=O)N3CCCCCC3)cc2CC1C(=O)NC(C)C (configuration not stated) | . | -3.9% | . | 5.9% | . | 4.7%
Cc1cccc(C(=O)N(CCc2ccccc2)Cc2ccccc2)c1[N+](=O)[O-] | 9.9 | 2.1% | -4.3% | -19.2% | -7.5 | 3.16µM*
CCOc1ccccc1C(=O)N[C@H](C(=O)Nc1nc2c(s1)CCCC2)C(C)C | . | -6.3% | 20.6% | ? | 4.6 | 10µM*
CCOC(=O)c1cnc2c(Cl)cccc2c1NCCCN1CCOCC1 | -5.2 | -1.0% | 11.6% | 2.8% | -0.9 | 16.0%
COc1ccccc1NS(=O)(=O)c1cc(C(=O)NCC(c2ccco2)N2CCCCC2)ccc1C (configuration not stated) | -2.4 | 12.3% | 9.6% | -12.4% | 8.3 | 10µM*
COc1ccc(-n2c3c(cc(C(=O)NNc4ccccc4)c2=O)C(=O)CC(C)(C)C3)cc1 | -18.1 | 0.0% | 12.4% | -10.6% | -2.5 | 1µM*
CCn1cc(C(=O)NCCCN2CCC(C)CC2)c(=O)c2cc(S(=O)(=O)N(C)C3CCCCC3)ccc21 | ? | 8.2% | 6.6% | ? | -31.8 | 10µM*
Cc1ccc(N(CC(O)CN2CCCC2)S(=O)(=O)c2ccc(C)cc2)cc1 (configuration not stated) | -104.5* | 1.2% | -1.3% | -6.3% | -47.5 | ?
CCOC(=O)C1(CCOc2ccccc2)CCN(Cc2ccc(OCC)c(CO)c2)CC1 | -108.1* | 12.1% | -1.4% | 0.0% | -87.3* | 11.2µM*
COc1ccccc1-c1c(C)nn2c(N3CCOCC3)cc(C)nc12 | -4.8 | 0.9% | 15.5% | -4.1% | -10.0 | 9.7%
CCOC(=O)C1(Cc2cccc(OC)c2)CCN(Cc2cccc(O)c2)CC1 | -23.9 | 2.0% | 5.5% | -2.1% | 5.0 | 11.2µM*
COc1ccccc1/C=C/CN1CCC(Oc2cc(C(=O)NC3CC3)ccc2OC)CC1 | -100.9* | -3.0% | 2.1% | -6.6% | -120.3* | 12.8%
Cc1ccc(N=Cc2cc(Cl)cc(Cl)c2O)nc1 | 1.6 | -10.8% | -18.8% | 7.5%[1.53 µM] | -333.3* | 2.0%
